Assay [1] is described as follows: Nuclear factor erythroid 2-related factor 2/antioxidant responsive element (Nrf2/ARE) small molecule agonists: qHTS cell viability counter screen in human keratinocytes (AID 1919968; active = well fitted curve in the direction sought with a large enough effect in the repeat runs; an effect the other way counts as inactive or inconclusive; also: nearly all actives have a fitted effect of over 55% in size). In a few lines:
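KeratinoSens cells (HaCaT keratinocytes stably carrying an ARE-luciferase reporter) were seeded at 1,500 cells/well and rested 5 h at 37 C/5% CO2. They were then exposed to compounds in DMSO for 23 h. Viability was read by CellTiter-Fluor fluorescence after 1 h.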
(In general: qHTS replaces the single test concentration by a dilution series.)

Assay [2] can be described thus: Nuclear factor erythroid 2-related factor 2/antioxidant responsive element (Nrf2/ARE) small molecule agonists: luciferase reporter gene qHTS assay in human keratinocytes (AID 1919969). Also: nearly all actives have a fitted effect of over 35% in size.
The target in assay [3] is Gonadotropin-releasing hormone receptor (Homo sapiens) (UniProt P30968). Nature of the assay: Human gonadotropin-releasing hormone receptor (GnRHR) small molecule agonists, calcium flux assay in GnRHR-HEK293 cells (AID 1920063). Also: nearly all actives have a fitted effect of over 35% in size. In a few lines: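 HEK293 cells stably expressing human GnRHR were plated 18 h at 37 °C, loaded with calcium dye 1 h at 37 °C, then given compound in agonist mode; fluorescence (Ex/Em 480/540) read kinetically for 3 min at 1 s intervals.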
Sequence of Gonadotropin-releasing hormone receptor (Homo sapiens) (P30968 whole entry, looked up): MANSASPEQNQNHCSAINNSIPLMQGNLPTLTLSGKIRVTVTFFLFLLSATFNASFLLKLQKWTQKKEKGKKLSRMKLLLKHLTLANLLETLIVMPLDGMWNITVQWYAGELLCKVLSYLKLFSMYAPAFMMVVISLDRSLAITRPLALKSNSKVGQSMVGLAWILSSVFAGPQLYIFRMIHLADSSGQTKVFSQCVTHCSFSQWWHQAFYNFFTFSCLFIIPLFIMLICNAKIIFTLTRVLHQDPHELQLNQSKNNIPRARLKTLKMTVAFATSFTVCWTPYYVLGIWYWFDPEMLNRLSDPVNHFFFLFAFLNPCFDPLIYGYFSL

In assay [4] the target is KiSS-1 receptor (Homo sapiens) (UniProt Q969F8). Description: Human kisspeptin (KISS1R) small molecule agonists, calcium flux assay in KISS1R-HEK293 cells (AID 1920064; active = well fitted curve in the direction sought with a large enough effect in the repeat runs; an effect the other way counts as inactive or inconclusive). The method, boiled down:
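HEK293 cells stably expressing human KISS1R were plated 18 h at 37 °C, loaded with calcium dye for 1 h at 37 °C, then given compound by pin tool. Fluorescence (Ex/Em 480/540) was read kinetically for 3 min.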

Assay [5] can be described thus: G protein-coupled receptor (GPCR) small molecule agonists, calcium flux assay: HEK293 wild type cell line counter screen (AID 1920065). In a few lines: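 Cells were plated and cultured 18 h at 37 C/5% CO2, then loaded with calcium dye for 1 h at 37 C. Compounds in DMSO were pin-transferred in agonist mode, and fluorescence (Ex/Em 480/540) was read kinetically for 3 min at 1 s intervals.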

The nature of assay [6]: p53 small molecule agonists, cell-based qHTS assay with human liver microsomes: qHTS cell viability counter screen (AID 1963579). Also: nearly all actives have a fitted effect of over 45% in size. In a few lines:
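Metabolic activation used human liver microsomes and NADPH, both 0.5 mg/mL final, over 16 hours at 37 C on p53RE-bla cells (4,000/well). Cytotoxicity measured by CellTiter-Glo luminescence, 30 min at room temperature.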

Assay [7] in a line: p53 small molecule agonists, cell-based qHTS assay with rat liver microsomes: qHTS cell viability counter screen (AID 1963580). Also: nearly all actives have a fitted effect of over 45% in size. The method, boiled down: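 Intracellular ATP, by CellTiter-Glo luminescence, defines viability. HCT-116 p53RE-bla cells, 4,000 per well, were compound-treated in the presence of rat liver microsomes and NADPH for 16 h at 37 C.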
Assay [8] can be described thus: p53 small molecule agonists, cell-based qHTS assay: qHTS cell viability counter screen (AID 1963581). Also: nearly all actives have a fitted effect of over 45% in size. The method, boiled down: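 p53RE-bla HCT-116 cells were exposed to compounds for 16 h at 37 C; after the beta-lactamase FRET read in the same wells, CellTiter-Glo was added and luminescence (intracellular ATP) read after 30 min at room temperature.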
Assay [9] has as its target 5-hydroxytryptamine receptor 2A (Homo sapiens) (UniProt P28223). Description: 5-hydroxytryptamine receptor 2A (HTR2A) small molecule antagonists, cell-based qHTS assay (AID 1963586). Also: nearly all actives have a fitted effect of over 45% in size. In a few lines:
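Antagonist-mode intracellular calcium assay: DOI (4 nM) added after 5 min compound pre-incubation at room temperature to dye-loaded HTR2A-CHO cells. Fluorescence followed for 3 min, sampled every second.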

The target is the same in assay [10]. Description: 5-hydroxytryptamine receptor 2A (HTR2A) small molecule agonists, cell-based qHTS assay (AID 1963587). Also: nearly all actives have a fitted effect of over 30% in size. The method, boiled down:
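Kinetic calcium-flux fluorescence (2 min, 1 sec intervals) after compound addition in agonist mode. HTR2A-CHO cells were cultured 18 h, then dye-loaded 1 h at 37 C.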

For assay [11], the target named is Muscarinic acetylcholine receptor M1 (Homo sapiens) (UniProt P11229). Description: Cholinergic receptor muscarinic 1 (CHRM1) small molecule antagonists, cell-based qHTS assay (AID 1963588). Also: nearly all actives have a fitted effect of over 40% in size. Also: potency is read from the fitted curve at half-maximal effect. The method, boiled down:
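CHRM1-CHO calcium-flux assay, antagonist mode. Cells were seeded 18 h, dye-loaded 1 h at 37 C and given compound for 5 min at RT, then acetylcholine was added at 50nM. FDSS fluorescence was read 3 min; 15 concentrations, three runs.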

For assay [12] the target is unchanged. Nature of the assay: Cholinergic receptor muscarinic 1 (CHRM1) small molecule agonists, cell-based qHTS assay (AID 1963589). Also: nearly all actives have a fitted effect of over 35% in size. The method, boiled down: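 CHO cells stably expressing human CHRM1, seeded 18 h at 37 C/5% CO2, dye-loaded 1 h at 37 C, then given compound in agonist mode; intracellular calcium fluorescence read kinetically at 1 s intervals. Fifteen concentrations, three independent runs.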

The nature of assay [13]: cAMP Responsive Elements (CRE) small molecule agonists, cell-based qHTS assay (AID 1963590). In a few lines: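 CRE-bla HEK 293T cells in DMEM with 10% dialyzed FBS, NEAA, pyruvate and 25 mM HEPES were plated 18 h at 37 C/5% CO2, then exposed to compounds in DMSO for 3 h before LiveBLAzer B/G FRET substrate addition.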
Assay [14] is described as follows: cAMP Responsive Elements (CRE) small molecule antagonists, cell-based qHTS assay (AID 1963591; active = well fitted inhibition curve with a large enough effect in the signal ratio in the repeat runs, not every such curve was filed as active; the % refers to the signal ratio). The method, boiled down: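 CRE-bla HEK293T cells were plated 18 h at 37 °C/5% CO2, pinned with compound in DMSO, then stimulated with NKH477 at 0.25 uM final for 3 h. LiveBLAzer B/G FRET substrate was added and plates incubated 2 h at room temperature.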
The target in assay [15] is D(2) dopamine receptor (Homo sapiens) (UniProt P14416). Nature of the assay: Dopamine D2 receptor (DRD2) small molecule agonists, cell-based qHTS assay (AID 1963594). Also: nearly all actives have a fitted effect of over 35% in size. The method, boiled down: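 cAMP accumulation in DRD2-HEK293 cells measured by HTRF after 1 h detection; compounds added 10 min before NKH477 (200nM […]) forskolin-analogue stimulation, 30 min at room temperature, with Ro20-1724 present at 0.1 mM final.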
Sequence of D(2) dopamine receptor (Homo sapiens) (P14416 whole entry, looked up): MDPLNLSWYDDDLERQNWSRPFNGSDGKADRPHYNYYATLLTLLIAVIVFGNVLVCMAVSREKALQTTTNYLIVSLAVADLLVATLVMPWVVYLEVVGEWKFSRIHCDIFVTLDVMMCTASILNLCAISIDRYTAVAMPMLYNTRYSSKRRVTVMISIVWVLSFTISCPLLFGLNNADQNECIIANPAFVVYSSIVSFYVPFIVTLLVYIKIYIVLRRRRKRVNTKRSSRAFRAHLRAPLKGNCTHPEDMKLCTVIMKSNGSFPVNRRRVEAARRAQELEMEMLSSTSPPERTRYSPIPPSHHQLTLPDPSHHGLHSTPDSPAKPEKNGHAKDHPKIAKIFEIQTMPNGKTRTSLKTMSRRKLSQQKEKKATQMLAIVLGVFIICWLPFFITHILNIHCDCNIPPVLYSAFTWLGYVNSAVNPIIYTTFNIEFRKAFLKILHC

For assay [16] the target is unchanged. Description: Dopamine D2 receptor (DRD2) small molecule antagonists, cell-based qHTS assay (AID 1963595; active = well fitted inhibition curve with a large enough effect in the signal ratio in the repeat runs, with a control signal flat; the % refers to the signal ratio). The method, boiled down: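 Cells were plated and grown for 24 h at 37 °C. Ro20-1724 (0.1 mM final) went in first, then compound for 10 min. NKH477 (200 nM) with quinpirole (12 nM) followed for 30 min at RT, then HTRF detection reagents for 1 h.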
The target of assay [17] is Beta-2 adrenergic receptor (Homo sapiens) (UniProt P07550). Description: Adrenergic beta2 receptor (ADRB2) small molecule antagonists, cell-based qHTS assay (AID 1963592). Also: series mostly up to about 92 µM; nearly all actives have a fitted effect of over 50% in size. In a few lines:
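Cells (CHO, stable ADRB2 overexpression) incubated 18-20hr at 37C; compounds added from DMSO; agonist mix (1nM isoproterenol, 100uM IBMX, 25uM Ro-20-1724) added; 0.5hr RT; d2-cAMP and anti-cAMP-cryptate added; 1hr RT; 665/615 nm read.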

Assay [18] has the same target. Description: Adrenergic beta2 receptor (ADRB2) small molecule agonists, cell-based qHTS assay (AID 1963593).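 Also: CHO cells stably overexpressing human ADRB2.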 The method, boiled down: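 CHO cells stably over-expressing ADRB2 were plated overnight at 37C, then dosed with compounds plus a stimulation mix containing 100uM IBMX and 25uM Ro-20-1724 for 0.5hr at room temperature. cAMP was measured by HTRF competition, 1hr.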

Unmarked numbers belong to inactive results. Records with an inconclusive call do not appear. Activity calls are given as the source filed them. Unless noted, calls follow the shape of the full dose curve.

Sequence of KiSS-1 receptor (Homo sapiens) (Q969F8 whole entry, looked up): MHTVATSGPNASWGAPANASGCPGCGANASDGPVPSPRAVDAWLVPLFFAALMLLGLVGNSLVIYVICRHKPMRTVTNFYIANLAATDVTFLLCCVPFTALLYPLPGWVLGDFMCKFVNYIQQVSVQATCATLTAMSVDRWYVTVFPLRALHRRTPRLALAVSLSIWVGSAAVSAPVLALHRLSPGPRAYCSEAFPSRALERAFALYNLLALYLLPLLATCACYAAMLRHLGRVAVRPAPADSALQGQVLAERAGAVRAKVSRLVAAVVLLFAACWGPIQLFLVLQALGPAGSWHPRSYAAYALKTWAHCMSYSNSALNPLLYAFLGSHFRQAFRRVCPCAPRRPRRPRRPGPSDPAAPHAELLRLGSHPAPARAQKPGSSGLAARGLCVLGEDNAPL
Sequence of Beta-2 adrenergic receptor (Homo sapiens) (P07550 whole entry, looked up): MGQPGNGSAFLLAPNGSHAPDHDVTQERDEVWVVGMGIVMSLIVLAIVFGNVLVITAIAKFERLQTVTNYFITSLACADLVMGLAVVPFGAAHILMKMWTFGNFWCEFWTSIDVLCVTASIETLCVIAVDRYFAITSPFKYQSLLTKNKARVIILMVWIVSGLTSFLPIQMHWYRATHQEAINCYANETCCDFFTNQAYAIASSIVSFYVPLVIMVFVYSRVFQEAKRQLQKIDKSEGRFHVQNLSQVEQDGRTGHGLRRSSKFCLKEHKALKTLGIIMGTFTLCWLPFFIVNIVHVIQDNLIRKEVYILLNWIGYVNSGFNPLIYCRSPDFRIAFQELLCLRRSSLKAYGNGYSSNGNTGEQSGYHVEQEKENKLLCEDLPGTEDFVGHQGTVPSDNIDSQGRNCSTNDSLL
Sequence of 5-hydroxytryptamine receptor 2A (Homo sapiens) (P28223 whole entry, looked up): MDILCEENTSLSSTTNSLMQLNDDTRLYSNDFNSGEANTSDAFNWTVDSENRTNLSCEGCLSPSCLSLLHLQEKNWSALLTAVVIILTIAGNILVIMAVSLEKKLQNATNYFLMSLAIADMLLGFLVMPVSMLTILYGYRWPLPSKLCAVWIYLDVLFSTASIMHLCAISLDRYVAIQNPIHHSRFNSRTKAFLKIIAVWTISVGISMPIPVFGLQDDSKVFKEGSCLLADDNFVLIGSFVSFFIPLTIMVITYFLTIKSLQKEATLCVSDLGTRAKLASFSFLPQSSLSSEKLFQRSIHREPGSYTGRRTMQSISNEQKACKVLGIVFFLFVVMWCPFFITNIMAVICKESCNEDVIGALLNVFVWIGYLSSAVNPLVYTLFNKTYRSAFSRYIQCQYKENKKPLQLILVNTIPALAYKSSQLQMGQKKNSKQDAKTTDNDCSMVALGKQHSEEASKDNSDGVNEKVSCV
Sequence of Muscarinic acetylcholine receptor M1 (Homo sapiens) (P11229 whole entry, looked up): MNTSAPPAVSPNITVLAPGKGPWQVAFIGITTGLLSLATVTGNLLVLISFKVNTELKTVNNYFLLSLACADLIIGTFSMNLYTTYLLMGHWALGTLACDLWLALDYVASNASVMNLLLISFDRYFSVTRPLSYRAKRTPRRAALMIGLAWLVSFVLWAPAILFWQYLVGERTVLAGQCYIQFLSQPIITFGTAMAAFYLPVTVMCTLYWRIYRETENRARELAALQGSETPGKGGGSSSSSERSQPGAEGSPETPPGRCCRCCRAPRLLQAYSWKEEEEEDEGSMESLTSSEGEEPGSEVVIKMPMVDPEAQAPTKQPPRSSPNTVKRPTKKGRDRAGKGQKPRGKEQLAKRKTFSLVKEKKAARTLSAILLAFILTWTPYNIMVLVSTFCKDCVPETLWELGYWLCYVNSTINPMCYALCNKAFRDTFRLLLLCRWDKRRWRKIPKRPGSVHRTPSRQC

As for `C=C(C)C(=O)OCCO`, the Potency entry in [1], in assay [2], in assay [3], in [4], in assay [5] and in assay [6] was “inactive” each time. Besides, the Potency entry in assay [7], in assay [8], in [9], in assay [10], in assay [11] and in [12] was “inactive” throughout. Further, the Potency entry in assay [13], in assay [14], in [15] and in [16] was “inactive” throughout.
For `COc1ccc(Cc2cnc(N)nc2N)cc1OC`, the Potency result in assay [1], in assay [2], in [3], in assay [4], in assay [5] and in assay [6] was “inactive” throughout. Moreover, the Potency entry in [7], in assay [8], in [9], in assay [10], in assay [11] and in assay [12] was “inactive” each time. Further, the Potency entry in assay [13], in assay [17], in [18], in assay [15] and in assay [16] was “inactive” each time.
As to `CN(C)c1ccncc1`, the Potency entry in assay [1], in assay [2], in assay [3], in assay [4], in assay [5] and in assay [6] was “inactive” each time. Also, the Potency result in [7], in assay [8], in [9], in [10], in assay [11] and in assay [12] was “inactive” each time. Moreover, the Potency entry in assay [13], in [14], in assay [17], in assay [15] and in assay [16] was “inactive” in each case.
As for `CC(C)(C)CC(C)(C)N`, the Potency result in [1], in assay [2], in assay [3], in [4], in assay [5] and in assay [6] was “inactive” in each case. The Potency result in assay [7], in [8], in [9], in assay [10], in assay [11] and in assay [12] was “inactive” each time. For the same compound, the Potency entry in assay [13], in [14], in assay [17], in [15] and in assay [16] was “inactive” throughout.
`CC(O)C1CCCCC1` (stereo not drawn): the Potency entry in assay [1], in assay [2], in assay [3], in assay [4], in [5] and in assay [6] was “inactive” throughout. Moreover, the Potency entry in assay [7], in assay [8], in assay [9], in [10], in assay [11] and in [12] was “inactive” throughout. Also, the Potency result in assay [13], in assay [14], in assay [17], in [15] and in assay [16] was “inactive” in each case.
With `CCN(CC)CCNC(C(=O)OCCC(C)C)c1ccccc1` (stereo not drawn), the Potency result in assay [1], in assay [2], in [3], in assay [4], in [5] and in [6] was “inactive” each time. Further, the Potency result in [7], in assay [8], in assay [9], in [10], in assay [12] and in assay [13] was “inactive” each time. Besides, the Potency entry in [14], in [17], in assay [15] and in assay [16] was “inactive” in each case. Besides, in assay [11], the Potency is 516 nM (active).
With `CCCCCCCOC(=O)CCC`, the Potency entry in assay [1], in [2], in [3], in assay [4], in [5] and in [6] was “inactive” in each case. In addition, the Potency entry in [7], in assay [8], in assay [9], in [10], in assay [11] and in assay [12] was “inactive” each time. Moreover, the Potency result in assay [13], in assay [17], in assay [18], in assay [15] and in assay [16] was “inactive” in each case.

Source of the values: PubChem BioAssay (Tox21).
